Compound activity: PubChem, several laboratories
CYP2C9 activ: increases human cytochrome P450 2C9 activity. P11712. recombinant CYP2C9, luciferin-H conversion, luminescence; active compounds read high; factor 1 = untreated enzyme, 0 = blocked. AID 1024. activation factor at 5 µM. 1.4% of 96,000 active;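 active means activation factor of 2 or more for CYP2C9 at a 5 µM dose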;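 further: 0 = sulfaphenazole-blocked wells and 1 = vehicle-only wells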
Cav3 T inh: inhibitors of human Cav3.2 T-type calcium channel | O95180 | Cav3.2-expressing cells, Fluo-4 calcium fluorescence FDSS; active compounds read low | B-score at 10 µM | 4% of 100,000 active;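 active means single-dose well whose peak fluorescence ratio is a statistical outlier from its plate by either plate-standardised score or position-corrected B-score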
CYP2C9 inh: blocks human cytochrome P450 2C9 | CYP2C9 Supersomes, luciferin-H conversion, luminescence | 20% of 96,000 active | inhibition, % at 5 µM;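 active means blocking of liver enzyme CYP2C9 beyond about 50% at 5 µM, limit read from the data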
CYP2C19 act: cytochrome P450 2C19 (human) activation; P33261; recombinant CYP2C19, luciferin-H EGE luminescence; active compounds read high; 0 = fully inhibited enzyme, 1 = untreated enzyme; activation factor at 5 µM; 96,000 tested, under 10 active;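 active means activation factor of at least 2 at 5 µM in the primary screen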;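 further: 0 = wells with 2.5 mM tranylcypromine and 1 = vehicle-only wells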
Target sequence (P33261 whole entry, looked up): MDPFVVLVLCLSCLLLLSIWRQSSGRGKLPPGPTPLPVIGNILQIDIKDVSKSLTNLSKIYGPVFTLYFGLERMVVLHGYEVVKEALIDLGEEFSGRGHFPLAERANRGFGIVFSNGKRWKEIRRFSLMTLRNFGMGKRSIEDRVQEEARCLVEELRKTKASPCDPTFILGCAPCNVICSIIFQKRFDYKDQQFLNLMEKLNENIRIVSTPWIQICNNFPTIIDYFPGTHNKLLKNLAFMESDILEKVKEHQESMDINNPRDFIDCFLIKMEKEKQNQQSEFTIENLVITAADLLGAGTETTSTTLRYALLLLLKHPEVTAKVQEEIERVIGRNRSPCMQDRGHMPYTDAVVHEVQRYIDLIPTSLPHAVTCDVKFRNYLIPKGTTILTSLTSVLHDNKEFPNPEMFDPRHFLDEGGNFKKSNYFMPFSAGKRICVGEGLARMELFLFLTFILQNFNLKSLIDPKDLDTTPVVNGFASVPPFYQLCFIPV
CYP2C19 inhib: blocks human cytochrome P450 2C19. P33261. CYP2C19 Supersomes, luciferin-H EGE luminescence, 30 min. inhibition, % at 5 µM. 21% of 96,000 active. AID 778;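 active means CYP2C19 inhibition above a set limit at 5 µM in the primary screen, cut at about 50% in these data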;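 further: plate controls were negative control wells for no effect and 2.5 mM tranylcypromine positive control for full effect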
* hit, by the source's call; . = no result shown. Rows were chosen to be rich in hits. Some 27% of all compounds tested hit in one or more screens of this group.

SMILES	CYP2C9 activ	Cav3 T inh	CYP2C9 inh	CYP2C19 act	CYP2C19 inhib
Cc1ccc2c(CC(=O)NC3=NCCS3)coc2c1	0.7	-0.983	28.7	0.6	38.3
CCSc1nc(N)c2c(C)c(C)sc2n1	.	0.0507	.	.	.
Cc1cc(C)n(-c2nc3nonc3nc2Nc2cccc(C)c2C)n1	1	-3.04	4.0	0.9	7.2
CC(OC(=O)c1nsc(Cl)c1Cl)C(=O)NCc1ccco1 (stereo not given)	0.4	0.643	56.2*	0.3	66.6*
O=C(c1cccc(COc2cccc3ccccc23)c1)N1CCCC1	.	-3.79	.	.	.
Cc1cccc(CC2CC(=O)N(c3ccccc3)C2=O)c1 (stereo not given)	0.8	0.517	23.4	0.1	88.4*
Cc1nn(Cc2ccc(Cl)cc2Cl)c(Cl)c1/C=C/C(=O)OCC(=O)NCC(F)(F)F	0.6	-0.187	42.0	0.8	22.3
O=C(NCc1ccccc1)C(Cc1ccccc1)N1C(=O)C2C3CCC(C3)C2C1=O (stereo not given)	0.9	-0.0272	8.9	0.9	14.1
S=c1nc(-c2ccccc2Br)[nH][nH]1	.	-0.0908	.	.	.
COc1ccc(OC)c(N(CC(=O)Nc2cccnc2)S(=O)(=O)c2ccc(C)cc2)c1	0.1	.	94.0*	0	95.1*
Cc1cc(NC(=O)C2C3C(=O)N(Cc4ccc(Cl)cc4)C(C(=O)NC(C)(C)C)C34C=CC2(C)O4)no1 (stereo not given)	1.2	.	-17.5	1.2	-19.4
Cn1c(=O)c2c(nc(SCC(=O)O)n2Cc2cc3c(cc2Cl)OCO3)n(C)c1=O	0.8	0.565	21.1	1	-1.5
O=C(c1ccccc1S(=O)(=O)NCC(O)COc1ccc([N+](=O)[O-])cc1)N1CCCCC1 (stereo not given)	0.9	0.22	9.9	0.9	10.7
COc1ccc(NC(=O)CSc2nc3c(c(=O)n2-c2ccc(F)cc2)SCC3)cc1	0.4	0.63	62.4*	0.6	41.4
COC(=O)c1cc(OC)cc(O)c1C(=O)c1c(O)cc(C)cc1O	.	0.365	.	.	.
Cc1ccc(C(=O)c2ccc([N+](=O)[O-])cc2)c(C)c1	0.4	0.137	59.9*	0.2	82.1*
COc1ccc([C@H]2/C=C\CN(C(=O)C3CC3)[C@@H](C)C(=O)N2Cc2ccc(F)cc2)cc1	.	-0.632	.	.	.
CC(C)(C)n1ncc2c(=O)n(CC(=O)c3ccccc3)cnc21	.	0.0763	.	.	.
CCO[C@@H]1OC(C(=O)NC2CC2)=C[C@H](c2ccc(C(F)(F)F)cc2)[C@H]1CCCO	.	0.609	.	.	.
CCCN1CCN(C(=O)C2CCN(S(=O)(=O)c3ccc4c(c3)oc(=O)n4C)CC2)CC1	1	0.177	-3.7	1.1	-10.5
CCOC(=O)Cn1nnnc1CN(Cc1cccs1)Cc1cc2cc(C)cc(C)c2[nH]c1=O	1.3	.	-29.6	0.4	62.8*
COC(=O)c1ccc(COc2cc(O)c3c(c2)OC(C)(C)CC3=O)cc1	0.8	-0.567	22.7	0.5	51.2*
CCCCCC(=O)Nc1nc(C)c(-c2csc(Nc3cc(Cl)ccc3OC)n2)s1	0.7	-0.703	33.6	0.9	5.6
O=C(NCc1ccccn1)c1cc(-n2cnnc2)ccc1Cl	1	0.453	2.7	0.9	10.5
C#CCn1c(S(=O)(=O)Cc2ccc(C)cc2)nc(-c2ccccc2)c1-c1ccccc1	0.3	-7.79*	67.0*	0.4	61.4*
SMILES	CYP2C9 activ	Cav3 T inh	CYP2C9 inh	CYP2C19 act	CYP2C19 inhib
O=S(=O)(NCc1ccc(F)cc1)c1ccc2c(c1)OCCO2	2*	-0.0637	-95.0	0.4	59.8*
O=C(Cn1c(CO)nc2ccccc21)Nc1cc(C(F)(F)F)ccc1N1CCOCC1	0.5	-1.91	52.8*	0.6	38.5
Cc1ccc2c(CN3CCN(CCO)CC3)cc(=O)oc2c1	1.2	-0.571	-16.4	1	-0.9
CCOC(=O)c1c(C)nn(Cc2cccc(Cl)c2)c1N	0.1	-0.441	90.5*	0.8	23.7
O=C1Nc2ccccc2N=C(c2ccccc2)C1N1CCOCC1 (stereo not given)	0.4	0.069	58.9*	0.5	54.3*
Cc1ccc(OCCCn2ccnc2)cc1C	0	0.868	96.1*	0	100.4*
CC(=O)c1sc(Nc2ccccn2)nc1C	1	1.01	-4.1	1.2	-16.4
O=C(CNC(=O)c1ccco1)Nc1cc(Cl)ccc1N1CCOCC1	0.3	0.765	73.2*	0.6	38.2
O=C(NCc1ccc(F)cc1)c1cc2c(s1)CCCC2	0.5	-6.3*	53.4*	0.6	36.5
Cc1nn(CCc2n[nH]c(=S)n2-c2cccc(Cl)c2)c(C)c1[N+](=O)[O-]	0.8	1.21	22.3	0.4	56.6*
Oc1c(-c2cc(-c3ccco3)[nH]n2)ccc2ccccc12	0.3	-1.31	73.5*	0.6	35.1
CCn1c(C)[n+](CCOCC[n+]2c(C)n(CC)c3cc(Cl)c(Cl)cc32)c2cc(Cl)c(Cl)cc21	1.1	1.75	-7.9	1.1	-11.7
O=C(CN(c1ccc2c(c1)OCCO2)S(=O)(=O)c1ccccc1)NCC1CCCO1 (stereo not given)	0.2	0.796	77.4*	0.6	35.3
O=C(Nc1ccccc1N1CCN(C(=O)c2ccccc2)CC1)c1cc2ccccc2o1	0	0.845	95.6*	0	96.9*
CCOC(=O)CSc1ccc2nnc(-c3ccccc3)n2n1	0.8	.	24.0	1	-2.0
Clc1ccc(SCc2cc(-c3ccccc3)on2)cc1	1.2	0.0262	-19.4	0.1	90.4*
O=C1c2ccccc2C(=O)N1SC1CCCCC1	0.2	0.00975	82.3*	0.8	24.8
CCC1CCCCN1C(=O)CSc1nnc(CNC(=O)COc2ccc(Cl)cc2)o1 (stereo not given)	0.4	-0.929	61.7*	0.5	45.3
Cc1cc(Cl)ccc1OCC(=O)Nc1ccccc1N1CCOCC1	0.1	-0.893	94.5*	0.1	91.2*
Cc1noc(C)c1COC(=O)c1ccc(S(=O)(=O)NCc2ccco2)cc1	0	.	99.6*	0.3	72.3*
O=C(COc1ccc(S(=O)(=O)N2CCCC2)cc1)NCCC1=CCCCC1	0.1	0.0706	85.8*	0.6	42.8
CCOC(=O)COn1c(=O)c(C)[n+]([O-])c2ccccc21	0.9	0.156	10.1	1	-3.5
O=C(c1nn2cccnc2c1Cl)N1CCN(c2ccccc2)CC1	.	0.657	.	.	.
Cc1ccc(-n2c(=O)c3sccc3n(CC(=O)NCc3ccco3)c2=O)cc1F	0.9	-0.0416	8.8	1.1	-5.2
